Our source for the composite z-score and z-score values is PubChem BioAssay.

Active and inactive are the calls of the source.

Experiment [1] is described as follows: small molecules captured by biotinylated probe aFSTL3 – biochemical, small-molecule microarray, fluorescence 635/667, stem cell growth factor project, primary screen (AID 1064).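 Note: measures binding of the biotinylated anti-FSTL3 antibody to printed compounds.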 The conditions noted are these: higher = more signal.
A short description of experiment [2]: binders from COS7 lysate, DM2A8 probe, primary screen, torsin A project, cell lysate, small-molecule microarray, fluorescence 635/667 (AID 1065). The note with it: higher = more signal, COS7 lysate expressing mutant human TOR1A.
Experiment [3] can be described thus: small molecules captured by biotinylated probe aFGF2 – biochemical, small-molecule microarray, fluorescence 635/667, stem cell growth factor project, primary screen (AID 1067).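 Note: measures binding of biotinylated aFGF2 protein to printed compounds on slides; z-score merges feature fluorescence and signal-to-noise across triplicate slides.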 The conditions noted are these: higher = more signal.
Experiment [4] in a line: small molecules captured by biotinylated probe aFGF10 – biochemical, small-molecule microarray, fluorescence 635/667, stem cell growth factor project, primary screen (AID 1071).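 Note: score merges 667 nm spot intensity and signal to noise from triplicate slides.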 The conditions noted are these: higher = more signal.
For experiment [5], the target named is Neurogenic locus notch homolog protein 2 (Homo sapiens) (UniProt Q04721). The experiment in a line: small molecules binding Notch2 protein – biochemical, small-molecule microarray, 635 nm fluorescence, stem cell growth factors, primary screen (AID 1073). The note with it: higher = more signal.
For experiment [6], the target named is Pro-neuregulin-1, membrane-bound isoform (Homo sapiens) (UniProt Q02297). The experiment in a line: small molecules binding neuregulin-1 protein – biochemical, small-molecule microarray, fluorescence 635/667, psychiatric disease protein project, primary screen (AID 1075).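 Note: score combines 667 nm spot fluorescence with signal to noise.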 The note with it: NRG1 binding, 635 nm fluorescence, higher = more signal.
The test system of experiment [7] is Neuregulin-1 EGF-like domain. The experiment in a line: small molecules binding NRG1 EGF domain – biochemical, small-molecule microarray, 635 nm fluorescence, primary screen (AID 1081).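 Note: binding of the protein to compounds printed on small-molecule microarray slides.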 The note with it: higher = more signal.
Experiment [8] in a line: FRG1 expression reporter modulators in myotubes – cell-based, C2C12 myotubes, firefly/Renilla luciferase, luminescence, FRG1 inhibition for FSHD, primary screen (AID 1084). The conditions noted are these: FRG1 promoter luciferase, higher = more signal, called active from +8 up or from −8 down.
A short description of experiment [9]: small molecules captured by biotinylated probe aFST – biochemical, small-molecule microarray, fluorescence 635/667, stem cell growth factor project, primary screen (AID 1086).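 Note: score merges 667 nm fluorescence with signal-to-noise of each printed compound spot.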 The conditions noted are these: higher = more signal.
Experiment [10] is described as follows: binders of probe aHhip on microarray, primary screen, stem cell growth factor project, biochemical, small-molecule microarray, fluorescence 635/667 (AID 1087).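 Note: score merges spot fluorescence at 667nm with spot signal to noise ratio.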 The conditions noted are these: higher = more signal.
In experiment [11] the test system is PRMT1 (protein arginine N-methyltransferase 1). The experiment is described as follows: small molecules binding arginine methyltransferase PRMT1 – biochemical, small-molecule microarray, 635 nm fluorescence, primary screen (AID 1088).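 Note: binding of Prmt1 protein to compounds spotted on small-molecule microarray slides.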 The conditions noted are these: higher = more signal.
The nature of experiment [12]: growth effects on S. cerevisiae YJM789 – YJM789 clinical isolate, OD600, 24 h, basal, primary screen (AID 1089).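 Note: growth of clinical yeast isolate S. cerevisiae YJM 789 seeded 1000 cells per well; test concentration not given here.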 The note with it: higher = more signal, called active from +8 up or from −8 down.
Experiment [13] in a line: S. pombe growth modifiers, basal conditions – strain 972, OD600, 24 h, no modulator, primary screen (AID 1090).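 Note: basal condition with compound alone and no growth modifier present; test concentration not given here.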 The conditions noted are these: S. pombe 972 growth, higher = more signal, called active from +8 up or from −8 down.
The nature of experiment [14]: budding yeast growth modifiers under rapamycin – strain BY4716, OD600, 96 h, primary screen (AID 1091). Note: test concentration not given here. The conditions noted are these: S. cerevisiae BY4716 + rapamycin, higher = more signal, called active from +8 up or from −8 down.
For experiment [15], the target named is Torsin-1A-interacting protein 2 (Homo sapiens) (UniProt Q8NFQ8). The experiment is described as follows: small molecules binding lysate-expressed LULL1 – cell lysate, human LULL1 lysate, 635/667 nm fluorescence, primary screen (AID 1092).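 Note: probe is lysate of COS7 cells overexpressing human LULL1; score merges per-feature 667 nm fluorescence with signal-to-noise.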 The note with it: small-molecule microarray, hLULL1 lysate binding, 635 nm fluorescence; higher = more signal.
Experiment [16] can be described thus: optical density change of DRC41 E. coli – strain DRC41, OD650, 24 h, E. coli filamentation project, primary screen (AID 1093).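 Note: MC1000 strain lacking acrAB efflux and sulA so SOS filamentation is blocked; test concentration not given here.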 The conditions noted are these: E. coli DRC41 growth, higher = more signal, called active from +8 up or from −8 down.
Experiment [17] can be described thus: probe aLefty2 binding to arrayed compounds – biochemical, biotinylated probe, 635/667 nm fluorescence, primary screen (AID 1094).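 Note: score merges spot fluorescence near 667 nm with spot signal-to-noise ratio.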 The conditions noted are these: small-molecule microarray, higher = more signal.
Experiment [18] has as its system Noggin (protein binding on small-molecule microarray). The experiment in a line: small molecules binding Noggin protein – biochemical, 635/667 nm fluorescence, primary screen (AID 1095).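 Note: score merges 667 nm feature fluorescence with signal to noise over triplicate slides.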 The conditions noted are these: 635 nm fluorescence, higher = more signal.
Experiment [19] deals with Neurogenic locus notch homolog protein 3 (Homo sapiens) (UniProt Q9UM47). The experiment in a line: small molecules binding NOTCH3 protein – biochemical, 635/667 nm fluorescence, primary screen (AID 1096). The conditions noted are these: small-molecule microarray, 635 nm fluorescence, higher = more signal.
A short description of experiment [20]: probe aEGFR binding to arrayed compounds – biochemical, biotinylated probe, 635/667 nm fluorescence, primary screen (AID 1097).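 Note: probe is a biotinylated anti-EGFR antibody binding compounds printed on slides; score combines fluorescence near 667 nm and signal to noise of each spot.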 The note with it: small-molecule microarray, higher = more signal.

Sequence of Torsin-1A-interacting protein 2 (Homo sapiens) (Q8NFQ8 whole entry, looked up): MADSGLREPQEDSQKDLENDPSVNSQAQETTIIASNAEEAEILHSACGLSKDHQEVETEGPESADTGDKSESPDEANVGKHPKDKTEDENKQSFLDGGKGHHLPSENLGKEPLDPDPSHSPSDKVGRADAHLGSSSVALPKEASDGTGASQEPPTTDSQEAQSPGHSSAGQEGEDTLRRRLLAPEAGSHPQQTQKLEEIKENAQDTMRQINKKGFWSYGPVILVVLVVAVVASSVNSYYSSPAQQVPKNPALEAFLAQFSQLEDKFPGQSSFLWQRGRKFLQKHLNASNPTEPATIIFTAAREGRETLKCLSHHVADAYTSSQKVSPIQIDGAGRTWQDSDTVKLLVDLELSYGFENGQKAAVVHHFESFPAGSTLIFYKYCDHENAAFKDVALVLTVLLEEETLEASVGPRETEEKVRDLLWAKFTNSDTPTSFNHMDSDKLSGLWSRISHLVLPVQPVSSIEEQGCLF
Sequence of Pro-neuregulin-1, membrane-bound isoform (Homo sapiens) (Q02297 whole entry, looked up, the tested form may be a part, canonical isoform): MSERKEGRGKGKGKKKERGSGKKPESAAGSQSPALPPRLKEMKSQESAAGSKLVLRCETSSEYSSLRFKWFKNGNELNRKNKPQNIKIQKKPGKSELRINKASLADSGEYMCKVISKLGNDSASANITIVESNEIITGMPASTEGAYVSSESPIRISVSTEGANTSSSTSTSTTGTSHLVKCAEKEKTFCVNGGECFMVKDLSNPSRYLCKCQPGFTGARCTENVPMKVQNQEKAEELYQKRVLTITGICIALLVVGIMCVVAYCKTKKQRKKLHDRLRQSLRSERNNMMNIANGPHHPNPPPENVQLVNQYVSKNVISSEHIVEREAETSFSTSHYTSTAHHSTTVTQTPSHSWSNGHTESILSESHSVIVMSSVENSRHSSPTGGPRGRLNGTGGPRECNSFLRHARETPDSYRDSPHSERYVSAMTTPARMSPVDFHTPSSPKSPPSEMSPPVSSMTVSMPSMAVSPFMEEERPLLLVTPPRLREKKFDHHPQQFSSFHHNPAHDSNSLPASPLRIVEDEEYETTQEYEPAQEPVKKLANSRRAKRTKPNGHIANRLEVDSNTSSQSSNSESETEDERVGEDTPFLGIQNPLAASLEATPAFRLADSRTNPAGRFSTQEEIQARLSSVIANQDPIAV
Sequence of Neurogenic locus notch homolog protein 3 (Homo sapiens) (Q9UM47 whole entry, looked up): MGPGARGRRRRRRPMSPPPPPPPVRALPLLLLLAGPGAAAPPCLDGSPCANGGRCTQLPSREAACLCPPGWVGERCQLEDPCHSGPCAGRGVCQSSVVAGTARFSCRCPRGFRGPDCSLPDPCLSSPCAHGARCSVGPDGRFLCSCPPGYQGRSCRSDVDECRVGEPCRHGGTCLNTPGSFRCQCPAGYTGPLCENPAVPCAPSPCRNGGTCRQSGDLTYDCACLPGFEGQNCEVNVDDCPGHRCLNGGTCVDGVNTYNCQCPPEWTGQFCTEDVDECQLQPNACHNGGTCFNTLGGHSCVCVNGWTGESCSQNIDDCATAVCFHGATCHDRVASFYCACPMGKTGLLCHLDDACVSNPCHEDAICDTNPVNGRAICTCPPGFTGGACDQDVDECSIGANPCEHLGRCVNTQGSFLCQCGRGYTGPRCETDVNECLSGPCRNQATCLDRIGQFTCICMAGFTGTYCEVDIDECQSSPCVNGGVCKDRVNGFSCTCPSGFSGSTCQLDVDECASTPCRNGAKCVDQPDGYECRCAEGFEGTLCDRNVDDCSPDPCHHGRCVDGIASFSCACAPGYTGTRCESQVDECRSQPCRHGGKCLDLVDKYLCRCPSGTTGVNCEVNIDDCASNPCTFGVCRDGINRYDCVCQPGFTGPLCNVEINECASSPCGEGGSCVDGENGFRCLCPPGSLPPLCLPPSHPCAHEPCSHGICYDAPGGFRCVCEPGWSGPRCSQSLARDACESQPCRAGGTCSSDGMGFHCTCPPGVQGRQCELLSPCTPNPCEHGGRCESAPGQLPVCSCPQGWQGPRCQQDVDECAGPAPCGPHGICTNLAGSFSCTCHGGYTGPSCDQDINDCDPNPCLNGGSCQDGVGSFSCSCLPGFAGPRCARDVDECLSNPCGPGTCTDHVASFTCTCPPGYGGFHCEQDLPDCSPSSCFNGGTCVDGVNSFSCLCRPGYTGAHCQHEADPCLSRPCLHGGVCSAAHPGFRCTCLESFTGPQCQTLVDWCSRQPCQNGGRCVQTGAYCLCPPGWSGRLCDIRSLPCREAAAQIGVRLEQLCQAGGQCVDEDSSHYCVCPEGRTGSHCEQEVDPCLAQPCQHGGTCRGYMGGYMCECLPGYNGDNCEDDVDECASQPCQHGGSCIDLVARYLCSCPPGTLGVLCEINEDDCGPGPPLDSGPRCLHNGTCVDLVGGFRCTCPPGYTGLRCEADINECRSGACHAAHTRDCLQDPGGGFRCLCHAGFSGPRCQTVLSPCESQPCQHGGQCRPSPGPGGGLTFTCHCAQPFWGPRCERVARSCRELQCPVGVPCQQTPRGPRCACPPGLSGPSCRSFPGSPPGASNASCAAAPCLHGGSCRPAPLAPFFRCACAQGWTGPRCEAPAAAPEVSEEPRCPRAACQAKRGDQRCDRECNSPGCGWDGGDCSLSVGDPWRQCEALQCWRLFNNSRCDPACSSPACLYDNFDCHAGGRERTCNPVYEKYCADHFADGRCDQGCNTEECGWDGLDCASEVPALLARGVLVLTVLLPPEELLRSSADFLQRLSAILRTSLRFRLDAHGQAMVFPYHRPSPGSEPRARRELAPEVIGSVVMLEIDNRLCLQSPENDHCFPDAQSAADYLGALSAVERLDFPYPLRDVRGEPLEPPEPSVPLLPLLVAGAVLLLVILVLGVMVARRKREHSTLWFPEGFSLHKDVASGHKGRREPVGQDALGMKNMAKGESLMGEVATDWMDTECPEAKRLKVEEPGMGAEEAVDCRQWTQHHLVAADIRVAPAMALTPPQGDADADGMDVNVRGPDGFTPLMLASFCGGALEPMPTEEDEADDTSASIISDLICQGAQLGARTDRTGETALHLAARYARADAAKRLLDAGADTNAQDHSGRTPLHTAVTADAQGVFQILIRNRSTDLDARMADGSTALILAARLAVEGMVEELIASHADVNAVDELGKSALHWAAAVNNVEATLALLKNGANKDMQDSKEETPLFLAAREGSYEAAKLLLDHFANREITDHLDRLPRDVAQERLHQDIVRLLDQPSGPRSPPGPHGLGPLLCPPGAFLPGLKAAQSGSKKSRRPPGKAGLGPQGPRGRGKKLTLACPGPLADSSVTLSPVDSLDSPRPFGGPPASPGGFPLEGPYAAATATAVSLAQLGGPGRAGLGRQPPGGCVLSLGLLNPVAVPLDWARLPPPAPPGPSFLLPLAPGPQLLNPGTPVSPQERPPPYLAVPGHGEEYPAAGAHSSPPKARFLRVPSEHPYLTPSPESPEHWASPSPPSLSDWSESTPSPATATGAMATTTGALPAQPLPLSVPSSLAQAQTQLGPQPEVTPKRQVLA

On to `COC(=O)CC=C[C@@H](C)[C@@H](C=NOC[C@@H](O)COCc1ccco1)NS(=O)(=O)c1ccc(C)cc1`, for which the composite z-score in experiment [1] was -0.568; in experiment [2], 0.9; in experiment [3], -0.162; in [4], -0.28; in experiment [5], -0.572; in experiment [6], -0.767. In addition, the composite z-score is -0.929 in [7]; -0.0225 in experiment [9]; -0.0237 in [10]; 0.0315 in [11]; -1.12 in [15]; -0.202 in [17]. In addition, the composite z-score in experiment [18] was 0.704; in [19], -0.834; in experiment [20], -0.195. Further, the z-score is 0.184 (inactive) in experiment [8]; 0.0457 (inactive) in experiment [12]; 1.02 (inactive) in [13]; 0.0521 (inactive) in experiment [14]; 0.835 (inactive) in [16].
Regarding `COc1ccc(O[C@H]2C=C[C@@H](c3ccccc3)O[C@@H]2CON=C2c3cc(OC)ccc3O[C@H](c3cccc(OC)c3)[C@H]2O)cc1`, the composite z-score was -0.661 in experiment [1]; 0.354 in experiment [2]; -0.201 in [3]; -0.054 in experiment [4]; 1.38 in experiment [5]; -0.139 in experiment [6]. Further, the composite z-score in experiment [7] is 0.463; in [9] it was 0.34; in experiment [10], -0.226; in experiment [11], 0.554; in [15], 0.585; in experiment [17], -0.231. Besides, the composite z-score was 1.4 in experiment [18], 0.927 in [19] and -0.171 in experiment [20]. The z-score in experiment [8] was 1.82 (inactive); in [12] it was -0.0549 (inactive); in experiment [13], 0.281 (inactive); in experiment [14], -0.0588 (inactive); in [16] it was 0.0551 (inactive).
For the compound `CC(C)[C@@H](OCc1ccccc1)[C@H](C)C=NO[C@H](C)c1cn([C@@H]2COC[C@H]2O)nn1`, the composite z-score is -0.478 in experiment [1]; 0.402 in experiment [2]; -0.0262 in experiment [3]; 0.281 in experiment [4]; 0.794 in experiment [5]; -0.0746 in experiment [6]. The composite z-score in experiment [7] is 1.07; in [9], -0.0844; in [10], 0.165; in experiment [11], 1.55; in experiment [15], 1.28; in experiment [17], -0.162. The composite z-score is 0.871 in experiment [18], 0.968 in experiment [19] and -0.0111 in [20]. The z-score in [8] is 0.476 (inactive); in [12], -1.02 (inactive); in experiment [13], -0.121 (inactive); in experiment [14], 0.0703 (inactive); in experiment [16] it was 1.13 (inactive).
Turning to `COC(=O)[C@H](C)NC(=O)CCC1CC(OC(=O)NCc2ccc3c(c2)OCO3)CC2(CCCC(COC(=O)NCCCN3CCCC3=O)O2)O1` (stereo not given in full), the composite z-score in experiment [1] was -0.869; in [2] it was 0.62; in experiment [3], -0.0397; in [4] it was 0.469; in [5], 0.829; in [6], 0.357. The composite z-score in experiment [7] was 1.04; in experiment [9], 1.3; in experiment [10], 0.0373; in experiment [11], 1.45; in experiment [15] it was 0.908; in experiment [17], -0.155. The figures for the composite z-score in [18], in experiment [19] and in experiment [20] were 0.424, 1.1 and -0.0128, respectively. The z-score in experiment [8] was -0.787 (inactive); in [12], 0.395 (inactive); in experiment [13], 0.642 (inactive); in experiment [14], 0.502 (inactive); in experiment [16], -0.223 (inactive).
Turning to `CCOC(=O)[C@H](CC(C)C)NC(=O)CCC1CC(OC(=O)NCc2ccc3c(c2)OCO3)CC2(CCCC(COC(=O)NCCC(C)C)O2)O1` (stereo not given in full), the composite z-score was -0.495 in [1]; -0.146 in experiment [2]; -0.119 in experiment [3]; 0.01 in [4]; -0.195 in experiment [5]; 0.169 in experiment [6]. For the same compound, the composite z-score in [7] was 0.312; in [9], -0.11; in experiment [10], -0.291; in [11], 0.145; in [15], -0.222; in experiment [17] it was -0.193. Further, the composite z-score in experiment [18] was 0.482; in experiment [19] it was 0.24; in experiment [20], -0.0828. In addition, the z-score in experiment [8] is 1.38 (inactive); in experiment [12], 0.138 (inactive); in [13] it was 0.991 (inactive); in [14] it was -0.511 (inactive); in experiment [16] it was 0.796 (inactive).
